Experimental data as given in PubChem BioAssay (Tox21).
Values without a mark were called inactive. Records with an inconclusive call do not appear. Entries that show only a call come without a potency. Calls of active or inactive are those of the source. The call rests on the fitted dose curve.

How the values were obtained:
[1] = biological target: Acetylcholinesterase (Homo sapiens) (UniProt P22303); assay: Acetylcholinesterase (AChE) small molecule antagonists: colormetric cell-based qHTS assay (AID 1347395); further: nearly all actives have a fitted effect of over 30% in size
Sequence of Acetylcholinesterase (Homo sapiens) (P22303 whole entry, looked up): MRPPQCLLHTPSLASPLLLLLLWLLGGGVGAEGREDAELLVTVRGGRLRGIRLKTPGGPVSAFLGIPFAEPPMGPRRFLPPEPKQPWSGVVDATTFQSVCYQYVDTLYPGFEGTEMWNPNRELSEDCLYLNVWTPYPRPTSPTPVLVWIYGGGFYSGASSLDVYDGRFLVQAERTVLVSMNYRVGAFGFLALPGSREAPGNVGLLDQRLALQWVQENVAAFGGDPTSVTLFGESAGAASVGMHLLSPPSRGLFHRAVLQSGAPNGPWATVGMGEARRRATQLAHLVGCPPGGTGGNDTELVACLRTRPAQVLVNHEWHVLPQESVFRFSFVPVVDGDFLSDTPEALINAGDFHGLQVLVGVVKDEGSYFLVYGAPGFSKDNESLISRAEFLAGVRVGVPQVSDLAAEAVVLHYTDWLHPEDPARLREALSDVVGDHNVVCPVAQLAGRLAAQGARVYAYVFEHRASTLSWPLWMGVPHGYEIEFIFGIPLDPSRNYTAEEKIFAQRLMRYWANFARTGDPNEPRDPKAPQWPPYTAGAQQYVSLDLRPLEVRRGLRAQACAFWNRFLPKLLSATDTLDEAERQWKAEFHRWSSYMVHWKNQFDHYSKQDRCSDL
Procedure, shortened: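 In this cell-based qHTS, attached SH-SY5Y cells were treated with test chemicals for 30 min, after which acetylthiocholine hydrolysis was followed by DTNB colour development over 90 min at 37 C.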

[2] = biological target: Acetylcholinesterase (Homo sapiens) (UniProt P22303); assay: Acetylcholinesterase (AChE) small molecule antagonists: enzyme-based qHTS assay (AID 1347397); conditions: Potency: AChE enzyme activity inhibition; outcome: AChE enzyme activity inhibition; further: nearly all actives have a fitted effect of over 55% in size
Procedure, shortened: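 Human recombinant acetylcholinesterase; substrate acetylthiocholine; thiocholine quantified with DTNB (colorimetric). Compound preincubation 30 min RT; reaction 10 min RT.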

[3] = biological target: Acetylcholinesterase (Homo sapiens) (UniProt P22303); assay: Acetylcholinesterase (AChE) small molecule antagonists: enzyme-based qHTS assay with human liver microsomes (AID 1347399); conditions: Potency: qHTS inhibition; outcome: qHTS inhibition; further: nearly all actives have a fitted effect of over 60% in size
Procedure, shortened: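 Recombinant human AChE (50 mU/mL in the enzyme mix) and human liver microsomes (0.25 mg/mL final) were preincubated with compound and NADPH (0.25 mg/mL final) for 30 min at 37 C. Acetylthiocholine/DTNB was then added; thiocholine was read colorimetrically after 10 min at room temperature.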
Potency means the concentration at half of the fitted maximal effect.

Compound	Potency [1]	Potency [2]	Potency [3]	outcome [1]	outcome [2]	outcome [3]
COc1cc(S(=O)(=O)O)c(C)cc1N=Nc1c(O)ccc2cc(S(=O)(=O)O)ccc12	inactive	inactive	inactive			
CCCOC(C(=O)OC1CCN(C)CC1)(c1ccccc1)c1ccccc1	inactive	inactive	inactive			
CC(=O)[C@]1(O)Cc2c(O)c3c(c(O)c2[C@@H](O[C@H]2C[C@H](N)[C@H](O)[C@H](C)O2)C1)C(=O)c1ccccc1C3=O	17.4 µM (active)	inactive	inactive			
CN(C)[C@@H](CCOc1cccc2ccccc12)c1ccccc1	inactive	inactive	inactive			
O=C1[C@H]2CCCC[C@H]2C(=O)N1CCCCN1CCN(c2nsc3ccccc23)CC1	inactive	inactive	inactive			
CCCCCCCCCCCCCCCC[N+](C)(C)CCN(Cc1ccc(OC)cc1)c1ncccn1	inactive	34.7 µM (active)	inactive			
CCCCCN=C(N)N/N=C/c1c[nH]c2ccc(OC)cc12	inactive	inactive	inactive			
O=S(=O)(O)SSS(=O)(=O)O	71 µM (active)	71 µM (active)	71 µM (active)			
CC1=NN(c2cccc(S(=O)(=O)O)c2)C(=O)C1	inactive	inactive	inactive			
Cc1ncc([C@@H](CCCCCCc2ccc3c(n2)NCCC3)CC(=O)O)cn1	56.4 µM (active)	inactive	inactive			
O=C(O)CCCc1ccccc1	inactive	inactive	inactive			
CN(C)CCOC1=Cc2ccccc2Sc2ccc(Cl)cc21	inactive	inactive	inactive			
O=C(O)c1cccnc1C(=O)O	inactive	inactive	inactive			
CN1CCN(Cc2cc(-c3ccc4[nH]c(=O)oc4c3)co2)[C@@H](c2ccc(F)cc2)C1	inactive	inactive	inactive			
O=C1CCc2cc(OCCCCc3nnnn3C3CCCCC3)ccc2N1	24.5 µM (active)	inactive	inactive			
Cc1nccn1-c1ccc(Sc2cccc(C3(C(N)=O)CCOCC3)c2)cc1				inactive	inactive	inactive
COc1ccc(C2C(=O)c3ccccc3C2=O)cc1	inactive	inactive	inactive			
N#CSCC(=O)O	inactive	inactive	inactive			
COCC(=O)O[C@]1(CCN(C)CCCc2nc3ccccc3[nH]2)CCc2cc(F)ccc2[C@@H]1C(C)C	inactive	inactive	inactive			
CN1C(=O)c2ccc([N+](=O)[O-])cc2C1=O	inactive	inactive	inactive			
NS(=O)(=O)c1cc2c(cc1C(F)(F)F)NC(Cc1ccccc1)NS2(=O)=O (stereo not drawn)	38.9 µM (active)	inactive	inactive			

Compound	Potency [1]	Potency [2]	Potency [3]	outcome [1]	outcome [2]	outcome [3]
C(/C=C/C=C/Nc1ccccc1)=Nc1ccccc1	35.6 µM (active)	inactive	inactive			
NC(=O)NC1N=C([O][Al])NC1=O (stereo not drawn)	inactive	inactive	inactive			
CC1(C)C(=O)C(C)(C)C1=O	inactive	inactive	inactive			
COc1c(C)c2c(c(O)c1C/C=C(\C)CCC(=O)OCCN1CCOCC1)C(=O)OC2	27.5 µM (active)	inactive	inactive			
CN[C@H]1CC[C@@H](c2ccc(Cl)c(Cl)c2)c2ccccc21	inactive	inactive	inactive			
O=C1NC(=O)c2cc([N+](=O)[O-])ccc21	inactive	inactive	inactive			
CC(C(O)c1ccccc1)N(C)CCOC(c1ccccc1)c1ccccc1 (stereo not drawn)	inactive	inactive	inactive			
Oc1ccc(C2CNCCc3c2cc(O)c(O)c3Cl)cc1 (stereo not drawn)	inactive	inactive	inactive			
C[N+]1([O-])CCOCC1	inactive	inactive	inactive			
Oc1ccc(C2(c3ccc(O)cc3)CC3CC2C2CCCC32)cc1 (stereo not drawn)	inactive	76.5 µM (active)	inactive			
c1ccc(CCCc2ccccn2)cc1	inactive	inactive	inactive			
N[C@@H]1CONC1=O	inactive	inactive	inactive			
CCCCC/C=C\C=C\C(=O)OCC	inactive	inactive	inactive			
C[C@@H](O)[C@H]1C(=O)N2C(C(=O)O)=C(S[C@@H]3CN[C@H](CNS(N)(=O)=O)C3)[C@H](C)[C@H]12	inactive	inactive	inactive			
CCCCCCCCCCCCCC[P+](CCCC)(CCCC)CCCC (tested in a mixture with another compound)	inactive	inactive	inactive			
Cc1cc(-c2ccccc2)nnc1NCCN1CCOCC1	inactive	inactive	inactive			
CCOC(=O)C(C)(C)C	inactive	inactive	inactive			
CCN(CC)c1ccc2c(c1)Oc1cc(N(CC)CC)ccc1C21OC(=O)c2ccccc21	inactive	inactive	inactive			
O=C1C=CC(=O)N1c1ccc(Cc2ccc(N3C(=O)C=CC3=O)cc2)cc1	inactive	inactive	inactive			
CC(CN(C)C)CN1c2ccccc2CCc2ccccc21 (stereo not drawn)	inactive	inactive	inactive			
